# Screening results deposited in PubChem by National Center for Advancing Translational Sciences (NCATS).
# In the library only some 21% were active in any assay of this set; here they are far more common.
# DT40 TDP1 CPT: DT40-hTDP1 cell growth loss with CPT | chicken DT40 Tdp1-/-;hTDP1 cells + 20 nM CPT, ATP luminescence, 48 h | Potency, µM (highest dose often 46.2 µM), hits mostly inhibitors | 420,000 tested, 12% active; further: nearly all actives have a fitted effect of over 55% in size
#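 Chicken DT40 Tdp1-/- cells complemented with human TDP1, 400 cells/well, exposed to compounds plus 20 nM camptothecin for at least 48 h at 37 C; viability read as ATP content by CellTiter-Glo luminescence.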
# IL-1B inflam inh: inflammasome signaling inhibition, IL-1 beta readout | THP-1 LPS/ATP IL-1B secretion, AlphaLISA, 16 h; active compounds read low | activity change, % at 57.5 µM | 360,000 tested, 4.7% active | AID 743279; in the data active means activity change below about -50%; inconclusive means mostly about -30% to -49%
#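 THP-1 cells pretreated 1 hr with compounds (up to 57.5 uM final), then stimulated with LPS (250 ng/mL final) plus ATP (1.25 mM final); secreted IL-1B measured by AlphaLISA after 16 hr, decreased signal indicating inhibition.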
# ClpP mod: qHTS Assay for Activators of ClpP; purified B. subtilis ClpP, FRET peptide cleavage, 20 min; Potency, µM (titrated, usually from 57.5 µM); 340,000 tested, 1.9% active; AID 651965, 2013; active means well fitted falling curve with a large enough effect; inconclusive means small, poorly fitted or top-dose-only effect; inactive means no such curve, though single readings can be large or run the other way; further: the source files actives as falling curves though it sought activators and does not explain the sign; nearly all actives have a fitted effect of over 65% in size
# Target sequence (P80244 whole entry, looked up): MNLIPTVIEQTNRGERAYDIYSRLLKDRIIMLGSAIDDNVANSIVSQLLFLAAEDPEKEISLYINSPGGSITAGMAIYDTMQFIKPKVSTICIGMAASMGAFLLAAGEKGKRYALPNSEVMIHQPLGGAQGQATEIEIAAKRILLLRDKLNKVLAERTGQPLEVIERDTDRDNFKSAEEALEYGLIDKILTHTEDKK
#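 FRET quenching reversal measured ClpP activation: 10 microg/mL B. subtilis ClpP at pH 8 with the FRET-FV decapeptide, read at 430 nm after 320 nm excitation. The 20-min minus 0-min signal was scaled between DMSO/no-enzyme wells and ADEP (5.8 microM final).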
# D3 ag: D3 dopamine receptor (human) agonism; AID 652048; P35462; 410,000 tested, 0.58% active; D3R DiscoveRx beta-arrestin cells, luminescence, 90 min; max activation, %; in the data active means max activation above about 30%
# Target sequence (P35462 whole entry, looked up): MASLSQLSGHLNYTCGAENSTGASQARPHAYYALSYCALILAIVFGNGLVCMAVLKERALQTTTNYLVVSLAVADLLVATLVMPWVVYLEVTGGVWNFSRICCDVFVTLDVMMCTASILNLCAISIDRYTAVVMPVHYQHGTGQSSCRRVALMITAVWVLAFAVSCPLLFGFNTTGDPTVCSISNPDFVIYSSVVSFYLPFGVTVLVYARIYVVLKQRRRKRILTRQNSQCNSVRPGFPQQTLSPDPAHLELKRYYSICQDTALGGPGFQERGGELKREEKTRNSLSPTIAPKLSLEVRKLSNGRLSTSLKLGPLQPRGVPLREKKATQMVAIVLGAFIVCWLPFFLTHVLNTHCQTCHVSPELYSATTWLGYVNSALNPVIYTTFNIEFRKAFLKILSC
#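 Cells at 1500/well, incubated overnight, then treated with pinned compounds (dopamine as control) for 90 min at 37 degrees C. DiscoveRx reagent added for 30 - 60 minutes at room temperature; luminescence read.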
# D3 antag: blocks the human D3 dopamine receptor; 360,000 tested, 2.5% active; AID 652054; D3R cells, DiscoveRx beta-arrestin luminescence, antagonist mode; active compounds read low; max response, negative = inhibition, %; P35462; in the data active means max response below about -50%; inconclusive means no clear call, values can overlap the other calls
#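 Cells plated overnight at 1500 cells/well, then exposed to library compounds with dopamine controls for 90 minutes at 37 degrees C. DiscoveRx reagent added for 30–60 minutes at room temperature; luminescence read, quantitative HTS format.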
# TDP1 cell noCPT: qHTS for Inhibitors of human tyrosyl-DNA phosphodiesterase 1 (TDP1): qHTS in cells in absence of CPT. DT40 Tdp1-/- hTDP1 cells, no CPT, ATP luminescence, 48 h. Potency, µM (titrated, usually from 46.2 µM), usual class: inhibitors. 420,000 tested, 15% active. AID 686978, 2013; further: nearly all actives have a fitted effect of over 55% in size
#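 Chicken DT40 Tdp1-/- cells complemented with human TDP1, screened without camptothecin (DMSO vehicle only), 400 cells/well. Compounds pin-transferred, cells incubated at 37 °C for at least 48 hr. Growth read as ATP-dependent luminescence (CellTiter-Glo, 30 min at RT).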
# A number is an active result; - = inactive; ? = inconclusive; . = not tested or not shown; [ ] = another dose, or the depositor's remark. Unless noted, the call rests on the fitted dose curve; in most records, active means well fitted inhibition curve with a large enough effect; inconclusive means small, poorly fitted or top-dose-only effect; inactive means flat fitted curve, though single readings scatter.
SMILES,DT40 TDP1 CPT,IL-1B inflam inh,ClpP mod,D3 ag,D3 antag,TDP1 cell noCPT
CCC(Nc1ccc(-c2nc(-c3ccccn3)no2)cc1[N+](=O)[O-])c1ccccc1 (configuration not stated),?,.,-,-,.,?
Cc1ccc(S(=O)(=O)N2CCCC2)s1,-,-,-,-,-,-
COc1ccc(CNCc2ccc(OC)c3ccccc23)cc1,?,-76.4,.,-,-,?
C#CCN1C(=O)C(O)(CC(=O)c2cccc(OC)c2)c2ccccc21 (configuration not stated),5.8µM,-,-,-,-,4.6µM
Cn1c(=O)c2c(nc(NCCNC(=O)c3ccco3)n2Cc2ccccc2Cl)n(C)c1=O,-,-,-,-,?,?
Cc1cccc(NC(=O)c2nc[nH]c2C(=O)NC2CCN(C(=O)OC(C)(C)C)CC2)c1,-,-,-,-,-,-
O=[N+]([O-])c1ccc(Sc2cccc3cccnc23)cc1,?,-,-,-,-,-
Cc1c2cnn(CC(=O)NC(C)C)c(=O)c2c(C)n1Cc1ccccc1Cl,?,.,-,-,.,?
O=[N+]([O-])c1ccc(C=NNC(=S)Nc2ccc(F)cc2)cc1,1.5µM,-,.,-,-,2.9µM
Cc1ccc(-c2ccc(/C=N/NC(N)=S)o2)cc1,2.9µM,-,.,-,-,4.1µM
CCN(CC)CCNC(=O)C(Cl)=C1C(Cl)=C(Cl)C(Cl)=C1Cl,?,-100,-,-,-,16µM
CCOC(=O)/C(=C\c1cccnc1)C(=O)c1cc(C(C)=O)c(Nc2ccccc2)s1,2.1µM,-103,-,-,-130,1.8µM
CCC1=Nc2cc(C(=O)NCc3ccco3)ccc2Sc2ccc(Cl)cc21,1.3µM,-,-,-,-,1µM
Cc1ccc(S(=O)(=O)NCc2ccccc2NS(=O)(=O)c2ccc(C)cc2)cc1,?,-,-,-,-,?
C[C@H](CO)N1C[C@H](C)[C@@H](CN(C)CC2CCCCC2)Oc2ccc(NC(=O)Cn3cnnn3)cc2C1=O,-,-,-,34.6,-,-
Cc1ccccc1N=C(c1ccccc1)C1C(=O)c2ccccc2C1=O,10µM,-,-,-,-,10µM
COc1ccc(N2C(=O)C3CCCN3C2c2ccc(C)o2)cc1 (configuration not stated),-,-,-,-,-,-
COc1ccc(CCN(C)C(=O)c2cc(-c3ccccc3)nc3ccccc23)cc1OC,?,-,-,-,-,23µM
Cc1cc(C)c(S(=O)(=O)Nc2ccc(O)cc2)cc1C,?,-,-,-,-,20.6µM
C=C(C)[C@@H]1CC=C(CN2CCC(N3CCC(C(=O)N4CCCC4)CC3)CC2)CC1,20.6µM,-61.6,-,-,-,20.6µM
Cc1cccc(-c2nc(SCC(=O)NCC3CCCO3)c3c(=O)n(C)c(=O)n(C)c3n2)c1 (configuration not stated),-,.,-,-,.,-
O=C(Cn1ccc2cc(S(=O)(=O)N3CCCC3)ccc21)NCc1ccccc1Cl,-,.,-,-,.,-
COC(=O)c1ccccc1Nc1ccnc(Cl)n1,-,-,.,-,-,-
CCOC(=O)c1ccc(NC(=O)c2oc3ccc4c(c3c2C)C(=O)CC(C)(CC)O4)cc1 (configuration not stated),?,.,?,-,.,21µM
O=S(=O)(Nc1ccccc1N1CCCCC1)c1ccc(F)cc1F,-,-,.,-,-,?
SMILES,DT40 TDP1 CPT,IL-1B inflam inh,ClpP mod,D3 ag,D3 antag,TDP1 cell noCPT
Cc1ncc(CN2CCC(C(=O)Nc3ccc(Oc4cccnc4)cc3)CC2)cn1,?,-,-,-,-,-
CN1CCC(N(C)S(=O)(=O)c2ccc(NC(=O)c3ccc(S(=O)(=O)N(C)C)cc3)cc2)CC1,-,-,-,-,-,-
Cc1cccc(NS(=O)(=O)c2cccc(C(=O)N3CCCCCCC3)c2)c1,18µM,-60,-,-,-,5.2µM
O=C(O)c1ccc(COc2ccc3c4c(c(=O)oc3c2)CCC4)o1,-,-,2.5µM,-,-,-
O=C(CSc1c2c(nc3ccc(Cl)cc13)CCCC2)N1CCN(c2cccc(Cl)c2)CC1,16µM,.,-,-,.,?
O=C(Nc1ccc(NC(=O)c2cccnc2)cc1)c1ccccc1,-,-,.,-,-,-
CCOc1ccc(C(=O)NC(=S)NC2CCCC2)cc1[N+](=O)[O-],?,-,-,-,-,?
O=C(NCc1ccc(Cl)c(Cl)c1)c1cc(C2CCCCN2C(=O)c2ccccn2)on1 (configuration not stated),10µM,-,-,-,?,18µM
COc1cccc(-c2nn(C)c3sc(C(=O)NCCc4cccc(C)c4)cc23)c1,10µM,.,-,-,.,5.2µM
O=C(c1ccc(S(=O)(=O)Nc2ccc(F)cc2)cc1)N1CCN(C(=O)c2ccco2)CC1,13µM,-,-,-,-,12µM
CCC1CN(CCNC(=O)c2cccc(N3CCCC3=O)c2)Cc2cc(OC)ccc2O1 (configuration not stated),-[9.04 µM],.,.,.,.,-
O=C(NCc1ccncc1)C(=O)NC1CC1,-,-,.,-,-,-
CCc1ccc(NC(=O)Cn2nnc(C(=O)NCc3ccco3)c2N)cc1,-,-,-,-,-,-
c1ccc(-c2csc(Nc3ccccn3)n2)cc1,-,-55,.,-,-,?
Cc1c(/C=N/NC(=O)c2ccc3c(c2)OCO3)cnn1C,-,-,-,-,-,-
O=C(CSc1nc2ccccc2c(=O)n1-c1ccc(F)cc1F)NC1CCS(=O)(=O)C1 (configuration not stated),?,-,-,-,-,?
Clc1nc(Cl)c2ncn(-c3ccccc3)c2n1,8.2µM,-103,-,-,-,13µM
CCc1nc2ccc(C(=O)N(CC)CCN(C)C)cn2c1N(C)C(=O)C1CCCCC1,-,-,-,-,-,-
COc1cccc(NC(=O)CN(c2ccccc2OC)S(=O)(=O)c2cccs2)c1,?,-,-,-,-,21µM
